Compounds with a hit are over-represented: about 4.6% of the library has one in this group of screens.
HUVEC tox IL1B = toxic to HUVEC cells under IL-1B stimulation | HUVEC cell count loss, Hoechst imaging, IL-1B stimulated | cell count reduction, % at 2 µM | 94,000 compounds, 0.41% hits | AID 845;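 active = cell count reduction more than 3 SD above the screen-wide mean, cut at about 70% in these data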;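 also: normalized per plate to untreated control cells as the no-loss baseline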
IL1B NFkB pot = enhances IL-1B driven NFkB nuclear translocation | HUVEC IL-1B NFkB p65 nuclear translocation imaging | activation, % at 2 µM | 94,000 compounds, 0.3% hits | AID 819;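 active = activation above 40%, about the mean plus 3 SD, also judged a hit on visual image review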;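 also: percent activation is computed from the nuclear over cytoplasmic p65 intensity ratio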
sEH inhibitor = blocks human soluble epoxide hydrolase activity; recombinant human sEH enzymatic activity assay; inhibition, % at 2 µM; 91,000 compounds, 0.34% hits; P34913; in the data active = inhibition above about 80%
Target sequence (P34913 whole entry, looked up): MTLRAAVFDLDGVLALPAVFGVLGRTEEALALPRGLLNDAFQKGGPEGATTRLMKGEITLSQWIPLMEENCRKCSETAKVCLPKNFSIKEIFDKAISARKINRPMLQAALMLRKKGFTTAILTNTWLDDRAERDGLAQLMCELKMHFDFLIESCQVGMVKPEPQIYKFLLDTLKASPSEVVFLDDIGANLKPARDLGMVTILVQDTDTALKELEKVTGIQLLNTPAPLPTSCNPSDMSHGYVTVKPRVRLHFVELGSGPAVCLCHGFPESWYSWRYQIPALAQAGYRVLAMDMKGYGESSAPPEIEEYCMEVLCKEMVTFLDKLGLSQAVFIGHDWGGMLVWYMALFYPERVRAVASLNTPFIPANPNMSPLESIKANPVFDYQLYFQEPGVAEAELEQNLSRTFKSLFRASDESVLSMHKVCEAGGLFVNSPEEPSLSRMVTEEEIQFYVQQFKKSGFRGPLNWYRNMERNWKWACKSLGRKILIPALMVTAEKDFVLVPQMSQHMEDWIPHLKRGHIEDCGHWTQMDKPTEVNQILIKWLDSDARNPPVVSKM
Cav3 T inh = blocks human Cav3.2 T-type calcium channel; 100,000 compounds, 4% hits; O95180; B-score at 10 µM; Cav3.2-expressing cells, Fluo-4 calcium fluorescence FDSS; active compounds read low;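 active = single-dose well whose peak fluorescence ratio is a statistical outlier from its plate by either plate-standardised score or position-corrected B-score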
sEH act = increases human soluble epoxide hydrolase activity; P34913; purified human sEH enzymatic activity, activator screen; activation, % at 2 µM; 91,000 compounds, 0.04% hits; in the data active = activation above about 37%
IL1B NFkB inh = blocks IL-1B driven NFkB nuclear translocation in HUVEC cells. inhibition, % at 2 µM. HUVEC IL-1B NFkB p65 nuclear translocation imaging. AID 796. 94,000 compounds, 0.43% hits;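 active = inhibition above about 30% together with a positive call from visual inspection of the well image, limit read from the data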;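 also: nuclear over cytoplasmic p65 intensity ratio measured by imaging; 0% = IL-1B stimulated DMSO wells and 100% = unstimulated DMSO wells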
Numbers without * were called inactive; u = inconclusive; x = no result given.

SMILES	HUVEC tox IL1B	IL1B NFkB pot	sEH inhibitor	Cav3 T inh	sEH act	IL1B NFkB inh
Cc1cc(C(=O)CSc2nnc(-c3ccc(Cl)cc3)n2C)c(C)n1CC1CCCO1 (centres undefined)	7.9	12.1	-2.8	1.57	4.7	-12.1
Cc1nc2sc(C(c3ccco3)N3CCc4ccccc4C3)c(O)n2n1 (centres undefined)	-3.6	4.9	-1.7	0.00773	2.2	-4.9
COc1ccc(-n2c(Cc3cccn3C)nnc2SCC(=O)Nc2cccc(F)c2)cc1	x	x	x	-4.55*	x	x
Cn1c(NCCc2ccccc2)cc(=O)n(C)c1=O	-34.7	-3.8	x	0.137	x	3.8
CC1CCc2cccc3c2N1c1cc(C#N)c(C#N)cc1O3 (centres undefined)	x	x	-5.0	-3.62*	5.0	x
O=C(O)c1ccccc1C(=O)N(Cc1ccccc1)Cc1ccccc1	6.7	-1.8	-8.2	-1.85	5.8	1.8
CC(=O)c1ccc(OCC(O)CN2CCC(C)CC2)cc1 (centres undefined)	0.8	16.8	-5.4	-1.31	4.0	-16.8
CCn1nc(C)c(NC(=O)CCSc2nc(-c3ccco3)cc(C(F)(F)F)n2)c1C	-23.9	-4.5	7.8	0.915	-4.5	4.5
CC(=O)Nc1ccc(S(=O)(=O)NCCSCc2c(Cl)cccc2Cl)cc1	-63.9	-3.1	-2.3	-5.1*	0.8	3.1
CCOc1ccc(OCc2ccc(C(=O)N3N=C(C(F)F)CC3(O)C(F)F)o2)cc1 (centres undefined)	-15.5	44.8*	7.3	-1.17	-4.4	-44.8
CCOC(=O)c1ccc(Oc2nc(N(C)C)nc(N(C)C)n2)cc1	-21.4	-1.6	-10.8	-2.42	12.3	1.6
CC(C)N(Cc1nc(-c2ccccc2)no1)C(=O)CSc1ccccc1	-47.5	u	18.8	-4.24*	-14.6	-45.5
COc1ccc(C(=O)n2nc(C)cc2C)cc1OC	-33.0	-5.6	6.0	0.595	-2.4	5.6
CNC(=S)NNC(=O)c1cccc(C(F)(F)F)c1	-8.7	2.0	2.1	x	-1.0	-2.0
COc1ccccc1NC(=S)N1CCC(c2nc3cc(C)c(C)cc3[nH]2)CC1	-15.0	-55.8	-2.4	-1.8	6.8	55.8*
CCC(C)(C)n1nnnc1C(c1ccc(C)cc1)N1CCN(Cc2ccc3c(c2)OCO3)CC1 (centres undefined)	-16.7	26.2	20.5	-4.44*	-17.0	-26.2
Cc1ccc(Nc2nc(C)c(CCC(C)C)c(=O)[nH]2)cc1	7.6	18.7	55.7	-1.1	-55.8	-18.7
c1ccc(N2CCN(c3nc(NCc4ccco4)c4ccccc4n3)CC2)cc1	-11.5	31.1	23.7	-2	-22.4	-31.1
CC(C)C[C@@H](CSc1ccc(Br)cc1)N1CCN(CC(C)C)CCC1=O	x	x	x	-1.29	x	x
COC(=O)c1c(-c2ccccc2)csc1N	-94.1	38.2	6.2	-0.376	-8.0	-38.2
Cc1[nH]nc2cn[nH]c12	16.3	-24.6	-20.6	0.223	22.6	24.6
COc1ccc(CNC(=O)C(c2cccs2)N(Cc2ccco2)C(=O)Cc2cccs2)cc1 (centres undefined)	4.5	-0.4	-8.7	-7.15*	14.8	0.4
O=C(Nc1ccc(S(=O)(=O)N2CCC(C(=O)NC3CCCCC3)CC2)cc1)c1ccco1	19.2	-7.8	13.2	1.02	-12.7	7.8
COc1c(S(=O)(=O)N2CCN(c3ccc(F)cc3)CC2)ccc(Cl)c1Cl	14.9	-4.6	3.9	-1.93	-1.8	4.6
Cc1ccc(NC(=S)NCCC(c2ccccc2)c2ccccc2)c(C)c1	-30.0	2.4	59.6	-3.18	-58.5	-2.4
SMILES	HUVEC tox IL1B	IL1B NFkB pot	sEH inhibitor	Cav3 T inh	sEH act	IL1B NFkB inh
CC(NC(=O)CSc1nc2sc3c(c2c(=O)n1-c1ccccc1)CCCC3)c1ccccc1 (centres undefined)	12.0	0.3	-8.2	-6.49*	14.5	-0.3
CC(C)CN(CC(C)C)S(=O)(=O)N1CCC(C(=O)NCc2ccccn2)CC1	-16.9	-0.6	-7.4	-0.0514	7.0	0.6
O=C(CN1CCCCC1)Nc1ccccc1NC(=O)CN1CCCCC1	6.0	18.7	-1.4	0.0294	0.9	-18.7
CC1(C)N=C(SCC(=O)Nc2ccc(Cl)cc2)C(c2ccccc2)=N1	x	x	-2.0	-5.18*	-0.8	x
c1ccc(OCc2nc(-c3ccccc3)no2)cc1	-138.3	17.2	2.5	-1.44	-1.8	-17.2
CCOC(=O)C1=C(C)N=C2SCCC(=O)N2[C@@H]1/C=C/c1ccccc1	-6.0	7.1	5.0	-4.79*	-1.6	-7.1
O=C(NCc1ccc(OC(F)(F)F)cc1)C1CC(c2cccc(F)c2)=NO1 (centres undefined)	x	x	x	-3.15*	x	x
Clc1ccc(CSc2ncccn2)cc1	6.5	4.1	-1.4	-1.38	0.9	-4.1
Cc1cccc(-c2nc(CS(=O)CC(=O)NCC3CCCO3)c(C)o2)c1 (centres undefined)	x	x	x	0.119	x	x
O=C(CNCC1CCCO1)Nc1ccccc1N1CCOCC1 (centres undefined)	-1.5	-1.1	2.2	0.82	-0.9	1.1
CCCCNC(=O)C1CCCN(S(=O)(=O)c2ccc(-n3cnnn3)cc2)C1 (centres undefined)	20.7	4.8	-0.6	-0.169	-0.7	-4.8
COc1ccc(NC(=O)CSc2nnc(C3CC3)n2N)cc1	-5.9	11.9	x	0.841	x	-11.9
O=C(CSc1nc2ccccc2o1)NCC(=O)c1ccccc1	x	x	x	1.97	x	x
Cc1cccc(-c2noc(CN(C(=O)C(c3ccccc3)c3ccccc3)C(C)C)n2)c1	0.3	1.6	-8.9	-6.72*	9.6	-1.6
COc1ccc(-n2c(Cc3cccn3C)nnc2SCC(=O)Nc2ccc(Cl)cc2)cc1	1.8	-17.6	1.8	-4.47*	-2.8	17.6
CCOc1ccccc1NC(=O)CN(c1ccc(OC)cc1)S(=O)(=O)c1c(C)noc1C	15.8	31.0	x	-3.81	x	-31.0
COc1ccc(-n2c(Cc3cccn3C)nnc2SCC(=O)Nc2cc(Cl)ccc2OC)cc1	x	x	x	-7.45*	x	x
C=CCn1c(SCC(=O)Nc2cc(C)on2)nc2sc3c(c2c1=O)CCCC3	-12.2	-23.2	-2.9	-0.477	0.9	23.2
O=C(CSc1nnc(CCc2ccccc2)n1-c1ccc(Cl)cc1)NCc1ccccc1	-154.7	-9.8	10.6	-5.89*	-11.4	9.8
COC(=O)c1c(C)oc2ccc(N(C(=O)c3ccncc3)S(=O)(=O)c3ccc(C)cc3)cc12	47.9	-18.9	-7.9	-2.97	10.3	18.9
CCOC(=O)C1=C(C)N(CC(C)C)C(=O)/C1=C\c1ccc(OCC(=O)Nc2ccccc2)cc1	x	x	1.1	-5.51*	-1.2	x
COc1ccc(N(C)C(=O)c2ccc3nc(-c4ccccc4)c(-c4ccccc4)nc3c2)cc1	-10.5	-3.6	-1.3	-8.8*	1.7	3.6

High-throughput results: PubChem, several laboratories
